The list is not random: actives were taken first. Their share in the collection is about 3.3%.
HTT-AS promoter = Primary qHTS for Identification of Small Molecule Activators of Huntingtin-Antisense Promoter Activity; Potency, µM (doses to about 57.5 µM), for the others: top-dose activity change, positive = activation, most hits filed as activators; 0.24% of 48,000 active; AID 1508624, 2021; HEK293 HTT-AS promoter firefly luciferase reporter, 24 h; response scale: percent change from vehicle, -100% = no light; further: potency means the concentration at half of the fitted maximal effect; nearly all actives have a fitted effect of over 55% in size
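HEK293 cells carrying firefly luciferase reporters were seeded at 2,500 per well in Opti-MEM and cultured for 24 h. They were then treated with compounds at up to 57.5 uM final for 24 h at 37 degrees C before Dual-Glo luminescence readout.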
PMP22 txn = Cell-based coincidence reporter assay to measure PMP22 gene transcription in S16 Pmp22-F2sN cells - Primary screen; S16 Pmp22-F2sN Schwann cells, FLuc/NLuc coincidence luminescence, 24 h; 2% of 43,000 active; Potency, µM (highest dose often 57.5 µM), inactives show at the top dose activity change, negative = inhibition, most hits filed as inhibitors; active means clear falling dose curves in both reporters; inconclusive means both reporters move, but less clearly or upward; inactive means either reporter flat; the % is the NLuc reporter signal; further: potency means the concentration at half of the fitted maximal effect; on the % scale 0 is the no-effect control and ±100 the full control effect
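S16 Schwann cells carrying FLuc/NLuc coincidence reporter in the Pmp22 3' UTR treated with compound 24 h at 37C; FLuc then NLuc luminescence read sequentially by dual-luciferase reagents.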
HTT promoter inh = Primary qHTS for Identification of Small Molecule Inhibitors of Huntingtin Promoter Activity; 0.93% of 48,000 active; HEK293 HTT promoter firefly luciferase reporter, 24 h; Potency, µM (series often up to 57.5 µM), for inactives: at the highest dose activity change, negative = inhibition, most hits filed as inhibitors; further: potency means the concentration at half of the fitted maximal effect; nearly all actives have a fitted effect of over 50% in size
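HEK293 luciferase promoter-reporter cells (2,500/well) plated 24 h, then compounds added at up to 57.5 uM final for 24 h at 37 °C. Firefly luminescence by Dual-Glo, normalized to vehicle (0%) and zero RLU (-100%).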
S16 F2sN tox = Cell viability qHTS assay in S16 Pmp22-F2sN cells. S16 Pmp22-F2sN Schwann cells viability, CellTiter-Glo, 24 h. Potency, µM (top dose mostly 57.5 µM), without a hit: top-dose activity change, negative = cytotoxicity, usual class: cytotoxic. 0.48% of 43,000 active; further: potency means the concentration at half of the fitted maximal effect; on the % scale 0 is the no-effect control and ±100 the full control effect; nearly all actives have a fitted effect of over 65% in size
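Used to flag compounds lowering reporter output through toxicity, this quantitative HTS measures ATP-based CellTiter-Glo luminescence in S16 Pmp22-F2sN Schwann cells after 24 h compound exposure at 37C.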
FH mod = Identification of activators of human fumarate hydratase by quantitative high-throughput screening; Fumarate hydratase, mitochondrial (Homo sapiens), P07954; Potency, µM (doses to about 79.9 µM), for inactives: at the highest dose activity change, negative = inhibition, actives largely listed as inhibitors; FH coupled MDH/diaphorase resazurin fluorescence, 15 min; 0.22% of 54,000 active; further: potency means the concentration at half of the fitted maximal effect; on the % scale 0 is the no-effect control and ±100 the full control effect; the screen sought activators but most active calls are inhibition curves; nearly all actives have a fitted effect of over 45% in size
Target sequence (P07954 whole entry, looked up): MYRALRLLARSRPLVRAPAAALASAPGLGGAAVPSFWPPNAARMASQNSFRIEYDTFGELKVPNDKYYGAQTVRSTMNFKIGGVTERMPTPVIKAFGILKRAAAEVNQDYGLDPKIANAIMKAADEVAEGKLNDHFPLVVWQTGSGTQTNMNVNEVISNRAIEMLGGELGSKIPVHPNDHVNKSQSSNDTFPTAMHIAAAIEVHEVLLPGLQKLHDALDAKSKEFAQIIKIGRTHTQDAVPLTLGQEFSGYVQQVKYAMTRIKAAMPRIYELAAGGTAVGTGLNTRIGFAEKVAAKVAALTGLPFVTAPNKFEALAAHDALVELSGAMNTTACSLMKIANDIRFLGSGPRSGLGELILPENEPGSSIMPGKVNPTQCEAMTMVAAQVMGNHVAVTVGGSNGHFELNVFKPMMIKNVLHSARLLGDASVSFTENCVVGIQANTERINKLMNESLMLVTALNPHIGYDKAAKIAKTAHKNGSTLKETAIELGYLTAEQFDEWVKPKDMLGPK
pS6 MEF inh = Acumen qHTS Assay for Inhibitors of the mTORC1 Signaling Pathway in MEF (Tsc2-/-, p53-/-) Cells: Sytravon | Tsc2-/- p53-/- MEF, phospho-rpS6 immunofluorescence/PI, 24 h | 0.78% of 44,000 active | AID 493208, 2011 | Potency, µM (series often up to 38.3 µM), for inactives: at the highest dose activity change, negative = inhibition, hits mostly inhibitors;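 further: potency means the concentration at half of the fitted maximal effect; plate controls were DMSO for no effect and rapamycin for full effect; nearly all actives have a fitted effect of over 50% in size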
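Tsc2-/-, p53-/- mouse embryonic fibroblasts (empty-vector line) exposed to compound 24 hrs at 37 C, fixed, immunostained for phospho-rpS6 and counterstained with propidium iodide. Acumen laser scanning gives % positive cells from Alexa 488/PI ratio, thresholded using 7.5 nM rapamycin; PI count gives viability.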
NLuc sat counter = Biochemical NLuc saturation counterscreen for small molecule modulators of PMP22 gene expression - Nano-Glo assay; shares compounds with PMP22 txn; Secreted NLuc enzyme (filtered S16 cell medium), Nano-Glo luminescence; Potency, µM (doses to about 57.5 µM), for inactives: at the top dose activity change, negative = inhibition, most hits filed as inhibitors; 4% of 690 active; AID 1508638, 2021; further: potency means the concentration at half of the fitted maximal effect; on the % scale 0 is the no-effect control and ±100 the full control effect
NLuc Km counter = Biochemical coelenterazine-based NLuc counterscreen for small molecule modulators of PMP22 gene expression - Km assay; Potency, µM (series often up to 57.5 µM), without a hit: at the highest dose activity change, negative = inhibition, usual class: inhibitors; secreted NLuc enzyme, coelenterazine luminescence, Km conditions; shares compounds with PMP22 txn; 5% of 690 active; further: potency means the concentration at half of the fitted maximal effect; on the % scale 0 is the no-effect control and ±100 the full control effect
FLuc counter = Biochemical FLuc counterscreen for small molecule modulators of PMP22 gene expression | shares compounds with PMP22 txn | purified P. pyralis FLuc, luminescence, 10 min | Potency, µM (titrated, usually from 57.5 µM), without a hit: at the top dose activity, negative = inhibition, actives largely listed as inhibitors | 690 tested, under 10 active; further: % of control where 0% means no effect
S16 viab conf = Cell viability qHTS assay in S16 Pmp22-F2sN cells - Confirmatory screen; shares compounds with PMP22 txn; S16 Schwann cells viability, CellTiter-Glo ATP luminescence, 24 h; Potency, µM (series often up to 57.5 µM), for inactives: at the top dose activity change, negative = viability loss, hits mostly cytotoxic; 7% of 690 active; AID 1508641, 2021; further: potency means the concentration at half of the fitted maximal effect; on the % scale 0 is the no-effect control and ±100 the full control effect
PMP22 txn cnf = Cell-based coincidence reporter assay to measure PMP22 gene transcription in S16 Pmp22-F2sN cells - Confirmatory screen; shares compounds with PMP22 txn; S16 Schwann cells Pmp22-F2sN, dual luciferase, 24 h; Potency, µM (titrated, usually from 57.5 µM), for inactives: top-dose activity change, negative = inhibition, actives largely listed as inhibitors; 22% of 690 active; AID 1508646, 2021; active means clear falling dose curves in both reporters; inconclusive means both reporters move, but less clearly or upward; inactive means either reporter flat; the % is the FLuc reporter signal; further: potency means the concentration at half of the fitted maximal effect
PMP22 prot conf = Cell-based HiBiT reporter assay to measure PMP22 protein expression in S16 Pmp22-HiBiT cells - Confirmatory screen | shares compounds with PMP22 txn | S16 Schwann cells Pmp22-HiBiT, luminescence, 48 h | Potency, µM (doses to about 27.9 µM), inactives show at the highest dose activity change, negative = inhibition, hits mostly inhibitors | 95 tested, under 10 active | AID 1508647, 2021
Target sequence (P25094 whole entry, looked up): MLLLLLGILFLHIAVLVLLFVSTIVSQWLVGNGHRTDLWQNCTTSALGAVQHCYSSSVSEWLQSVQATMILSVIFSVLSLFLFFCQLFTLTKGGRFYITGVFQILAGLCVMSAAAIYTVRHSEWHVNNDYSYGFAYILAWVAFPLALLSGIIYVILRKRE
The depositor's hits bear a star; [ ] = dose if it differs, or a comment. Unless noted, the call rests on the fitted dose curve; in most records, active means well fitted curve in the direction sought with a large enough effect; inconclusive means small, poorly fitted or top-dose-only effect, or another doubt; inactive means no such curve, though single readings can be large; an effect the other way counts as inactive or inconclusive.

What do the screens show for `O=C(NCCSc1c(-c2ccc(Br)cc2)[nH]c2ccccc12)c1ccc(S(=O)(=O)N2CCOCC2)cc1`?
HTT-AS promoter: -23.4%; PMP22 txn: 8µM*; HTT promoter inh: inconclusive; S16 F2sN tox: -19.0%; FH mod: -11.8%; pS6 MEF inh: -16.2%; NLuc sat counter: -10.1%; NLuc Km counter: 4.8%; FLuc counter: 8.9%; S16 viab conf: 0.6%; PMP22 txn cnf: inconclusive

Results for COCCNc1oc(-c2ccc(COc3ccc(OC)cc3)o2)nc1C#N ?
HTT-AS promoter: -20.0%; PMP22 txn: inconclusive; HTT promoter inh: 8.6%; S16 F2sN tox: -14.8%; FH mod: -11.7%; pS6 MEF inh: -12.4%; NLuc sat counter: inconclusive; NLuc Km counter: -6.4%; FLuc counter: -18.2%; S16 viab conf: inconclusive; PMP22 txn cnf: -10.6%

What do the screens show for `Cc1ccccc1S(=O)(=O)Cc1ccc(C(=O)NCc2ccccc2Cl)o1`?
HTT-AS promoter: -20.8%; PMP22 txn: inconclusive; HTT promoter inh: -24.5%; S16 F2sN tox: -3.1%; FH mod: -0.2%; pS6 MEF inh: -15.5%; NLuc sat counter: -8.5%; NLuc Km counter: -4.2%; FLuc counter: inconclusive; S16 viab conf: 4.1%; PMP22 txn cnf: -2.3%

How did O=C(CCCCn1c(=O)c2ccccc2n(CC(=O)Nc2ccc(F)cc2F)c1=O)NCc1ccccc1Cl do in these assays?
HTT-AS promoter: -5.2%; PMP22 txn: 16.3µM*; HTT promoter inh: -8.2%; S16 F2sN tox: 18.1%; FH mod: -1.5%; pS6 MEF inh: -1.7%; NLuc sat counter: -4.1%; NLuc Km counter: -5.0%; FLuc counter: 0.6%; S16 viab conf: -7.9%; PMP22 txn cnf: inconclusive

What do the screens show for `O=C(CCCn1c(=O)c2ccccc2n(CC(=O)Nc2ccc(F)cc2F)c1=O)NCc1ccccc1Cl`?
HTT-AS promoter: -33.9%; PMP22 txn: inconclusive; HTT promoter inh: -19.4%; S16 F2sN tox: 13.4%; FH mod: -3.7%; pS6 MEF inh: -8.1%

What do the screens show for `COc1ccc(-c2noc(CSc3nnc(C)n3-c3ccc(F)cc3)n2)cc1`?
HTT-AS promoter: -22.0%; PMP22 txn: inconclusive; HTT promoter inh: -17.5%; S16 F2sN tox: -10.0%; FH mod: -2.7%; pS6 MEF inh: -5.0%; NLuc sat counter: inconclusive; NLuc Km counter: inconclusive; FLuc counter: inconclusive; S16 viab conf: -9.1%; PMP22 txn cnf: -27.2%

Results for C[C@H]1O[C@@H](O[C@H]2CC[C@@]3(C)C(CC[C@]4(C)C3CC=C3C5CC(C)(C)CC[C@]5(C(=O)O)CC[C@]34C(=O)O)C2(C)C)[C@H](O)[C@@H](O)[C@@H]1O (some centres undefined) ?
FH mod: -1.7%[20.6 µM]

How did CCOc1ccc(C(=O)c2cnc3ccc(Cl)cc3c2S(=O)(=O)c2ccc(C)cc2)cc1 do in these assays?
HTT-AS promoter: 2.0%; PMP22 txn: 14.1µM*; HTT promoter inh: -11.9%; S16 F2sN tox: -22.7%; FH mod: -5.1%; pS6 MEF inh: -2.9%; NLuc sat counter: -16.7%; NLuc Km counter: 5.3%; FLuc counter: -0.3%; S16 viab conf: 15.4%; PMP22 txn cnf: 19.3µM*; PMP22 prot conf: 31.2%

What do the screens show for `CN1C(=O)c2cccc3c(S(=O)(=O)Nc4cccc(C(=O)O)c4)ccc1c23`?
HTT-AS promoter: -10.6%; PMP22 txn: -10.1%; HTT promoter inh: -3.1%; S16 F2sN tox: 4.0%; FH mod: inconclusive; pS6 MEF inh: -1.6%

Results for COc1cccc(-n2c(-c3ccco3)nc3c(cnn3-c3ccc(Cl)cc3)c2=O)c1 ?
HTT-AS promoter: -31.9%; PMP22 txn: inconclusive; HTT promoter inh: inconclusive; S16 F2sN tox: inconclusive; FH mod: -17.9%; pS6 MEF inh: -1.8%

Results for Clc1ccc(-c2noc3ncnc(N4CCCCC4)c23)cc1 ?
HTT-AS promoter: -26.1%; PMP22 txn: 12.1µM*; HTT promoter inh: -29.3%; S16 F2sN tox: -20.7%; FH mod: -9.8%; pS6 MEF inh: -24.3%; NLuc sat counter: -7.2%; NLuc Km counter: 4.5%; FLuc counter: -5.1%; S16 viab conf: -7.0%; PMP22 txn cnf: -37.8%

Screening results from PubChem.
